Records with an inconclusive call do not appear. Activity calls are given as the source filed them. Unless noted, calls come from the whole dose curve.
Key:
[1] = Nuclear factor erythroid 2-related factor 2/antioxidant responsive element (Nrf2/ARE) small molecule agonists: qHTS cell viability counter screen in human keratinocytes (AID 1919968; active = well fitted curve in the direction sought with a large enough effect in the repeat runs; an effect the other way counts as inactive or inconclusive; note: nearly all actives have a fitted effect of over 55% in size); conditions: KeratinoSens HaCaT ARE cells viability, CellTiter-Fluor, 24 h; series mostly up to 92.4 µM
In short: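 CellTiter-Fluor fluorescence, read 1 h after reagent, gave viability in the same wells as the ARE-luciferase assay. KeratinoSens cells (1,500/well) had 23 h compound exposure at 37 C/5% CO2 following 5 h plating.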

[2] = Nuclear factor erythroid 2-related factor 2/antioxidant responsive element (Nrf2/ARE) small molecule agonists: luciferase reporter gene qHTS assay in human keratinocytes (AID 1919969); conditions: KeratinoSens HaCaT ARE-luciferase, luminescence, 24 h; series mostly up to 92.4 µM; note: nearly all actives have a fitted effect of over 35% in size; note: potency is the fitted concentration of half-maximal effect
[3] = target: Gonadotropin-releasing hormone receptor (Homo sapiens) (UniProt P30968); experiment: Human gonadotropin-releasing hormone receptor (GnRHR) small molecule agonists, calcium flux assay in GnRHR-HEK293 cells (AID 1920063); conditions: calcium flux fluorescence, agonist mode; series mostly up to 57.6 µM; note: nearly all actives have a fitted effect of over 35% in size
Sequence of Gonadotropin-releasing hormone receptor (Homo sapiens) (P30968 whole entry, looked up): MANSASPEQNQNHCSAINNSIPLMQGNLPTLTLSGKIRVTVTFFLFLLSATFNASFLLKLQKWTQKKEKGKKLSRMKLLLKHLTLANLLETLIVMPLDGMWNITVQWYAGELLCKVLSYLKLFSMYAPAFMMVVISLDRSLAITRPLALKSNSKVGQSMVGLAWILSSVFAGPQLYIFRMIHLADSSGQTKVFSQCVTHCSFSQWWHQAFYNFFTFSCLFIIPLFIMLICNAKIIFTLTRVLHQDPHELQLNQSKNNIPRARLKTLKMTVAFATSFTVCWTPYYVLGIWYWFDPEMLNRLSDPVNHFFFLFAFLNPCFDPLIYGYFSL
In short: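 Agonist mode: compounds at 15 concentrations, in triplicate, went onto calcium dye-loaded GnRHR-HEK293 cells. Intracellular calcium was then followed as 480/540 nm fluorescence at 1 s intervals over 3 min.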

[4] = target: KiSS-1 receptor (Homo sapiens) (UniProt Q969F8); experiment: Human kisspeptin (KISS1R) small molecule agonists, calcium flux assay in KISS1R-HEK293 cells (AID 1920064; active = well fitted curve in the direction sought with a large enough effect in the repeat runs; an effect the other way counts as inactive or inconclusive); conditions: KISS1R-HEK293, calcium flux fluorescence, agonist; series mostly up to 76.8 µM
Sequence of KiSS-1 receptor (Homo sapiens) (Q969F8 whole entry, looked up): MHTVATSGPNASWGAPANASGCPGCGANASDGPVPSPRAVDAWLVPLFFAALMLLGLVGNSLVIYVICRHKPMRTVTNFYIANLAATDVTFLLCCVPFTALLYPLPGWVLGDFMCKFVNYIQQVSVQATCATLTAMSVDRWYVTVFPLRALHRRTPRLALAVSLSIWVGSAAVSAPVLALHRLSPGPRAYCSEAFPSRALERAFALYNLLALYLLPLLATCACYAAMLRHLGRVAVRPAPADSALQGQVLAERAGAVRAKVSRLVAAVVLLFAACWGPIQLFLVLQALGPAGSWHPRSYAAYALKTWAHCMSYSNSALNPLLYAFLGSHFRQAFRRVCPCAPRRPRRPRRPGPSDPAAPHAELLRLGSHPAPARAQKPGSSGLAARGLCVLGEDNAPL
In short: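 Agonist mode: intracellular calcium rise tracked at 1 s intervals over 3 min (480/540 nm) immediately after compound addition to dye-loaded KISS1R-HEK293 stable cells. Each compound tested at 15 concentrations in triplicate.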

[5] = G protein-coupled receptor (GPCR) small molecule agonists, calcium flux assay: HEK293 wild type cell line counter screen (AID 1920065); conditions: HEK293 WT calcium flux, fluorescence, agonist mode; series mostly up to 57.6 µM
In short: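 Calcium flux counter screen: compound added in agonist mode at 15 concentrations in triplicate to dye-loaded parental HEK293 cells. Fluorescence (480/540) read kinetically for 3 min; ATP served as positive control.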

[6] = p53 small molecule agonists, cell-based qHTS assay with human liver microsomes (AID 1963577); conditions: HCT-116 p53RE-bla with human liver microsomes, ratio, 16 h; series mostly up to 66 µM;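 note: p53 response element beta-lactamase reporter cells with liver microsomes plus NADPH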
In short: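 p53RE-bla cells; 5 h settle, 37 C/5% CO2; cpd + HLM 0.5 mg/mL + NADPH 0.5 mg/mL (final); 16 h 37 C; LiveBLAzer 2 h RT dark; fluorescence readout.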

[7] = p53 small molecule agonists, cell-based qHTS assay with rat liver microsomes (AID 1963578); conditions: HCT-116 p53RE-bla, beta-lactamase ratio, 16 h; series mostly up to 66 µM
In short: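 Rat liver microsome activation: microsomes 0.5 mg/mL, NADPH 0.5 mg/mL final; p53RE-bla cells, 16 h 37 C; LiveBLAzer readout, 2 h RT dark.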

[8] = p53 small molecule agonists, cell-based qHTS assay with human liver microsomes: qHTS cell viability counter screen (AID 1963579); conditions: p53RE-bla HCT-116 viability, ATP luminescence, 16 h, HLM; series mostly up to 66 µM; note: nearly all actives have a fitted effect of over 45% in size
In short: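 Luminescent CellTiter-Glo read-out, 30 min at room temperature, gauged cytotoxicity in p53RE-bla cells exposed 16 h at 37 C to DMSO-dissolved compounds with metabolic activation by human liver microsomes and NADPH, each 0.5 mg/mL final.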

[9] = p53 small molecule agonists, cell-based qHTS assay with rat liver microsomes: qHTS cell viability counter screen (AID 1963580); conditions: p53RE-bla HCT-116 + rat microsomes, ATP viability, 16 h; series mostly up to 66 µM; note: nearly all actives have a fitted effect of over 45% in size
In short: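 Cytotoxicity counter screen: intracellular ATP measured by CellTiter-Glo luminescence in the same wells as the beta-lactamase reporter read, on HCT-116 p53RE-bla cells exposed 16 h at 37 C to compounds with rat liver microsomes and NADPH, each 0.5 mg/mL final.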

[10] = p53 small molecule agonists, cell-based qHTS assay: qHTS cell viability counter screen (AID 1963581); conditions: p53RE-bla HCT-116 viability, ATP luminescence, 16 h; series mostly up to 66 µM; note: nearly all actives have a fitted effect of over 45% in size
In short: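 Counter screen read by CellTiter-Glo luminescence (ATP content, 30 min at room temperature), run in the same wells as the beta-lactamase reporter read. HCT-116 p53RE-bla cells saw compounds for 16 h at 37 C.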

[11] = p53 small molecule agonists, cell-based qHTS assay (AID 1963582; active = well fitted activation curve with a large enough effect in the signal ratio in the repeat runs, not every such curve was filed as active; the % refers to the signal ratio); conditions: HCT-116 p53RE-bla reporter, beta-lactamase FRET ratio, 16 h; series mostly up to 66 µM
In short: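 Read-out is beta-lactamase FRET fluorescence after 2 h at room temperature with LiveBLAzer B/G substrate. p53 response element-bla cells were treated 16 h at 37 C with compounds in DMSO, added 5 h after seeding.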

[12] = target: Muscarinic acetylcholine receptor M1 (Homo sapiens) (UniProt P11229); experiment: Cholinergic receptor muscarinic 1 (CHRM1) small molecule antagonists, cell-based qHTS assay (AID 1963588); conditions: CHRM1-CHO antagonist mode, calcium flux fluorescence; series mostly up to 61.5 µM; note: nearly all actives have a fitted effect of over 40% in size
Sequence of Muscarinic acetylcholine receptor M1 (Homo sapiens) (P11229 whole entry, looked up): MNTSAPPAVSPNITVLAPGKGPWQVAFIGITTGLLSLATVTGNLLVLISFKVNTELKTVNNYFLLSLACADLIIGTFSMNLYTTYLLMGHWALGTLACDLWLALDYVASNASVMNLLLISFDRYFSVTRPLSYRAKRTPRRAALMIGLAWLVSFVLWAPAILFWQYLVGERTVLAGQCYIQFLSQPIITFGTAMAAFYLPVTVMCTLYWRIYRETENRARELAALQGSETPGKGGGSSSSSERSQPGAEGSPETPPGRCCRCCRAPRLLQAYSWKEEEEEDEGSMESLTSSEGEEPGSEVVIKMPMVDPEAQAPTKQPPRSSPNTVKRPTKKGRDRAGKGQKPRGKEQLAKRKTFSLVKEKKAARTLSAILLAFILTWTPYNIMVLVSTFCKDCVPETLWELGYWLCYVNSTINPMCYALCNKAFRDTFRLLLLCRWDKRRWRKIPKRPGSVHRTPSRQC
In short: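 Compounds were tested at 15 concentrations in three independent runs. Dye-loaded CHRM1-CHO cells were exposed 5 min at room temperature before stimulation by acetylcholine added at 50nM. Intracellular calcium was read kinetically on FDSS for 3 min.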

[13] = target: Muscarinic acetylcholine receptor M1 (Homo sapiens) (UniProt P11229); experiment: Cholinergic receptor muscarinic 1 (CHRM1) small molecule agonists, cell-based qHTS assay (AID 1963589); conditions: CHRM1-CHO cells, agonist mode, calcium flux fluorescence; series mostly up to 76.8 µM; note: nearly all actives have a fitted effect of over 35% in size
In short: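 Agonist-mode calcium-flux screen: compounds at 15 concentrations, three independent runs, were pin-transferred onto dye-loaded human CHRM1-CHO cells. Fluorescence was then recorded kinetically every second over minutes.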

[14] = cAMP Responsive Elements (CRE) small molecule agonists, cell-based qHTS assay (AID 1963590); conditions: CRE-bla HEK293T, beta-lactamase FRET ratio, 3 h; series mostly up to 92.4 µM
In short: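 Agonist mode: compound added to CRE-bla HEK 293T cells (2,000/well, 18 h after plating) for 3 h at 37 C/5% CO2. Reporter activity detected via FRET beta-lactamase substrate, 2 h room-temperature loading.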

[15] = cAMP Responsive Elements (CRE) small molecule antagonists, cell-based qHTS assay (AID 1963591; active = well fitted inhibition curve with a large enough effect in the signal ratio in the repeat runs, not every such curve was filed as active; the % refers to the signal ratio); conditions: CRE-bla HEK293T, beta-lactamase FRET ratio; series mostly up to 92.4 µM
In short: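 Antagonist mode: compounds are added alongside the adenylyl cyclase activator NKH477 (0.25 uM final) to CRE-bla HEK293T cells for 3 h. LiveBLAzer FRET substrate, 2 h at room temperature, reports bla expression.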

[16] = target: Beta-2 adrenergic receptor (Homo sapiens) (UniProt P07550); experiment: Adrenergic beta2 receptor (ADRB2) small molecule antagonists, cell-based qHTS assay (AID 1963592); conditions: CHO-ADRB2 cells, isoproterenol-stimulated cAMP HTRF ratio, 0.5 h; series mostly up to 92.4 µM; note: nearly all actives have a fitted effect of over 50% in size
Sequence of Beta-2 adrenergic receptor (Homo sapiens) (P07550 whole entry, looked up): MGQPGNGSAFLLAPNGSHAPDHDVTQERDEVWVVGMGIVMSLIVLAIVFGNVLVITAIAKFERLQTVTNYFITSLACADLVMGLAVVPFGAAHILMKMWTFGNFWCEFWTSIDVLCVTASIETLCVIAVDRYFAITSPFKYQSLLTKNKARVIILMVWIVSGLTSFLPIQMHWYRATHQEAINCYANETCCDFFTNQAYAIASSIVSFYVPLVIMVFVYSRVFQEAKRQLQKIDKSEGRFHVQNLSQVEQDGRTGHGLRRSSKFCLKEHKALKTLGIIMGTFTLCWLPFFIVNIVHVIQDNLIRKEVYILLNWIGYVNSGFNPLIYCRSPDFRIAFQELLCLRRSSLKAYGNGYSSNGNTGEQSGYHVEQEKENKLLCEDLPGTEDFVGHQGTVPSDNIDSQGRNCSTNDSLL
In short: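 Assay format: CHO-ADRB2 cells, 18-20hr seeding at 37C/5% CO2, then compound plus 1nM isoproterenol agonist mix for 0.5hr RT. Homogeneous time-resolved fluorescence cAMP detection after 1hr, expressed as 665/615 nm ratio.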

[17] = target: D(2) dopamine receptor (Homo sapiens) (UniProt P14416); experiment: Dopamine D2 receptor (DRD2) small molecule agonists, cell-based qHTS assay (AID 1963594); conditions: HEK293-DRD2 cAMP HTRF, agonist mode, 30 min; series mostly up to 92.4 µM; note: nearly all actives have a fitted effect of over 35% in size
Sequence of D(2) dopamine receptor (Homo sapiens) (P14416 whole entry, looked up): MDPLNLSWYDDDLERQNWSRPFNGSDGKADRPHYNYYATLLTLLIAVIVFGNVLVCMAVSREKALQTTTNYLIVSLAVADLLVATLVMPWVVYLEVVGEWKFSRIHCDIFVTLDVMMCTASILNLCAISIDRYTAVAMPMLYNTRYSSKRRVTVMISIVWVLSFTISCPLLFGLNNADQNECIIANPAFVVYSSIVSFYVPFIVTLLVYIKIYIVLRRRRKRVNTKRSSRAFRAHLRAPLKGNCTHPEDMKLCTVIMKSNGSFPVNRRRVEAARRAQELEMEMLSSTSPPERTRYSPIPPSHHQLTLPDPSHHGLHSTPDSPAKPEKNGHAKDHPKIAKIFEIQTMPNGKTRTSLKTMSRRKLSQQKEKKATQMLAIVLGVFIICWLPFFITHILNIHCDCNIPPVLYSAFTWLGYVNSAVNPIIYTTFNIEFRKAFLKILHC
In short: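 HEK293 cells stably expressing human DRD2, pre-treated with PDE inhibitor Ro20-1724 (0.1 mM final) and compound 10 min at room temperature, then stimulated with NKH477 (200nM […]) for 30 min. cAMP read by HTRF (665/620 nm).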

[18] = target: D(2) dopamine receptor (Homo sapiens) (UniProt P14416); experiment: Dopamine D2 receptor (DRD2) small molecule antagonists, cell-based qHTS assay (AID 1963595; active = well fitted inhibition curve with a large enough effect in the signal ratio in the repeat runs, with a control signal flat; the % refers to the signal ratio); conditions: HEK293-DRD2 cAMP HTRF antagonist mode; series mostly up to 92.4 µM
In short: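 HTRF cAMP read-out at 665 and 620 nm emission (340 nm excitation). Antagonist mode: compounds were tested against 12 nM quinpirole in DRD2-HEK293 cells, with 200 nM NKH477 raising cAMP and 0.1 mM Ro20-1724 blocking its breakdown.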
% is set by controls: 0 for no effect and ±100 for the full control effect.

CCCCCCOc1ccc(N)cc1
active: Potency [2] 21.7 µM
inactive: Potency [1] | Potency [3] | outcome [4] | outcome [5] | Potency [6] | Potency [7] | Potency [8] | Potency [9] | Potency [10] | Potency [11] | Potency [12] | Potency [13] | Potency [14] | Potency [15] | Potency [16] | Potency [17] | Potency [18]

NS(=O)(=O)c1cc(C2(O)NC(=O)c3ccccc32)ccc1Cl (stereo not drawn)
inactive: Potency [1] | Potency [2] | Potency [3] | outcome [4] | outcome [5] | Potency [6] | Potency [7] | Potency [8] | Potency [9] | Potency [10] | Potency [11] | Potency [14] | Potency [15] | Potency [16] | Potency [17] | Potency [18]

COc1ncnc(NS(=O)(=O)c2ccc(N)cc2)c1OC
inactive: Potency [1] | Potency [2] | Potency [3] | outcome [4] | outcome [5] | Potency [6] | Potency [7] | Potency [8] | Potency [9] | Potency [10] | Potency [11] | Potency [14] | Potency [15] | Potency [16] | Potency [17] | Potency [18]

NCC(=O)O
inactive: activity change, negative = cytotoxicity [1] -4.41% [at 19 µM] | activity, positive = activation [2] -0.375% [at 19 µM] | activity change [3] 1.37% [at 11.8 µM, stronger effect = higher value] | activation [4] -0.57% [at 15.8 µM] | activation [5] -1.52% [at 11.8 µM] | activation [6] 0.573% [at 13.5 µM] | activation [7] 1.19% [at 13.6 µM] | activity change, negative = cytotoxicity [8] -11.7% [at 13.5 µM] | activity change, negative = cytotoxicity [9] -0.16% [at 13.5 µM] | activity change, negative = cytotoxicity [10] -0.356% [at 13.5 µM] | activation [11] 0.144% [at 13.5 µM] | activation [14] -1.05% [at 19 µM] | activity change, negative = inhibition [15] 4.57% [at 18.9 µM] | activity change, negative = inhibition [16] -10.5% [at 19 µM] | activation [17] 4.26% [at 19 µM] | activity change, negative = inhibition [18] -7.27% [at 18.9 µM]

CC[C@@H](CO)NCCN[C@@H](CC)CO
inactive: Potency [1] | Potency [2] | Potency [3] | outcome [4] | outcome [5] | Potency [6] | Potency [7] | Potency [8] | Potency [9] | Potency [10] | Potency [11] | Potency [14] | Potency [15] | Potency [16] | Potency [17] | Potency [18]

CCN[C@@H]1C[C@H](N)[C@@H](OC2OC(CN)=CCC2N)[C@H](O)[C@H]1O[C@H]1OC[C@](C)(O)[C@H](NC)[C@H]1O (stereo partly drawn)
inactive: activity change, negative = cytotoxicity [1] -5.32% [at 0.349 µM] | activity, positive = activation [2] 8.13% [at 0.349 µM] | activity change [3] -1.46% [at 0.217 µM, stronger effect = higher value] | activation [4] -0.712% [at 0.29 µM] | activation [5] 1.44% [at 0.217 µM] | activation [6] 2.31% [at 0.249 µM] | activation [7] -0.776% [at 0.249 µM] | activity change, negative = cytotoxicity [8] 1.03% [at 0.249 µM] | activity change, negative = cytotoxicity [9] -10.4% [at 0.249 µM] | activity change, negative = cytotoxicity [10] -18.4% [at 0.249 µM] | activation [11] 5.55% [at 0.249 µM] | activation [14] -0.986% [at 0.349 µM] | activity change, negative = inhibition [15] -9.29% [at 0.349 µM] | activity change, negative = inhibition [16] -0.979% [at 0.349 µM] | activation [17] -8.99% [at 0.349 µM] | activity change, negative = inhibition [18] 14.9% [at 0.348 µM]

O=NN(CCCl)C(=O)NC1CCCCC1
inactive: Potency [1] | Potency [2] | Potency [3] | outcome [4] | outcome [5] | Potency [6] | Potency [7] | Potency [8] | Potency [9] | Potency [10] | Potency [11] | Potency [14] | Potency [15] | Potency [16] | Potency [18]

From PubChem BioAssay (Tox21)
